Measurements published in PubChem BioAssay (Tox21).
Records with an inconclusive call do not appear. Calls of active or inactive are those of the source. Unless noted, the call rests on the fitted dose curve; in most records, active means well fitted curve in the direction sought with a large enough effect in the repeat runs; inconclusive means weak or mixed curves; inactive means no such curve, though single readings can be large; an effect the other way counts as inactive or inconclusive.

How the values were obtained:
[1] = molecular target: Androgen receptor (Homo sapiens) (UniProt P10275); experiment: qHTS assay to identify small molecule antagonists of the androgen receptor (AR) signaling pathway using the MDA cell line in the presence of 0.5 nM R1881 (AID 1259243); further: nearly all actives have a fitted effect of over 50% in size; further: potency means the concentration at half of the fitted maximal effect
Procedure, shortened: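 MDA-kb2, MMTV-luc (AR/GR elements); 3,000 cells/well; cpd + 0.5 nM R1881 final; 16 hr 37C, 0% CO2; ONE-Glo 30 min RT; luminescence.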

[2] = qHTS assay to identify small molecule HDAC inhibitors (AID 1259364);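 further: wild-type HCT-116 cells with endogenous class I/II HDAC activity; top concentration of the series differs between compounds; nearly all actives have a fitted effect of over 45% in size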
Procedure, shortened: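 HCT-116 (wild type), 1,500 cells/well, overnight; compound 2 hr 37C 5% CO2; HDAC-Glo I/II reagent 30 min RT; luminescence readout.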

[3] = qHTS assay to identify small molecule antagonists of the sonic hedgehog signaling (Shh) pathway - cell viability counter screen (AID 1259367); further: nearly all actives have a fitted effect of over 55% in size; further: potency means the concentration at half of the fitted maximal effect
Procedure, shortened: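 Viability was read by CellTiter-Fluor fluorescence in the same wells, reagent added 23 hr into compound treatment and incubated 1 hr at 37C. The 3T3 Gli1-Luc reporter cells (2,000/well) received conditioned medium after compound and ran 24 hr.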

[4] = qHTS assay to identify small molecule agonists of the sonic hedgehog signaling (Shh) pathway (AID 1259368; calls by dose curve;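 further: NIH/3T3-derived 3T3Gli1-Luc cells carrying a stable Gli1-driven firefly luciferase reporter; series mostly up to about 92 µM; nearly all actives have a fitted effect of over 15% in size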)
Procedure, shortened: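 Read-out: firefly luciferase luminescence from a Gli1 response element reporter stably integrated in NIH/3T3-derived 3T3Gli1-Luc cells, measured 30 min at room temperature after reagent addition. Compound exposure lasted 24 hr at 37 C, 5% CO2.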

[5] = qHTS assay to identify small molecule antagonists of the sonic hedgehog signaling (Shh) pathway (AID 1259369; calls by dose curve; further: nearly all actives have a fitted effect of over 45% in size; further: potency means the concentration at half of the fitted maximal effect)
Procedure, shortened: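 Luminescence readout: firefly Luc under Gli1 response element in 3T3Gli1-Luc cells (NIH/3T3 clone). Antagonist mode, stimulation by conditioned medium; compound exposure 24hr at 37 C, 5% CO2.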

[6] = molecular target: Estrogen receptor beta (Homo sapiens) (UniProt Q92731); experiment: qHTS assay to identify small molecule agonists of the estrogen receptor beta (ER-beta) signaling pathway (AID 1259377; active means well fitted activation curve with a large enough effect in the signal ratio in the repeat runs, not every such curve was filed as active; the % refers to the signal ratio)
Procedure, shortened: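 Ratiometric beta-lactamase FRET read-out came after 2 h substrate loading at room temperature. It followed 16 h compound treatment at 37C of GripTite HEK293T cells carrying a UAS-bla reporter, plated in 2% charcoal-stripped FBS medium.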

[7] = molecular target: Estrogen receptor beta (Homo sapiens) (UniProt Q92731); experiment: qHTS assay to identify small molecule antagonists of the estrogen receptor beta (ER-beta) signaling pathway (AID 1259378; active means well fitted inhibition curve with a large enough effect in the signal ratio in the repeat runs, not every such curve was filed as active; the % refers to the signal ratio; further: potency means the concentration at half of the fitted maximal effect)
Procedure, shortened: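 Antagonist mode: compounds added to beta-lactamase reporter HEK293T ER-beta-UAS cells stimulated with E2 (1nM final), 16 hr at 37C. LiveBLAzer B/G FRET substrate, 2 hours room temperature, fluorescence read-out.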

[8] = qHTS assay to identify small molecule agonists of the estrogen receptor beta (ER-beta) signaling pathway - cell viability counter screen (AID 1259380); further: nearly all actives have a fitted effect of over 30% in size; further: potency means the concentration at half of the fitted maximal effect
Procedure, shortened: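 Luminescence read-out (CellTiter-Glo, 30 min, room temp) taken in the same wells as the beta-lactamase reporter assay; ER-beta-UAS-bla HEK293T cells exposed to DMSO-dissolved compounds for 16 hr at 37C in 2% charcoal-stripped FBS medium.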

[9] = qHTS assay to identify small molecule agonists or antagonists of the thyroid stimulating hormone receptor (TSHR) signaling pathway - wild type cell line counter screen (AID 1259384; calls by dose curve)
Procedure, shortened: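 Counter screen in untransfected Hek293: compounds (15-point titration, triplicate) plus phosphodiesterase inhibitor Ro20-1724 added after 18 h plating; 30 min RT. Intracellular cAMP via competitive d2/cryptate immunoassay, 1 h incubation.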

[10] = molecular target: Thyrotropin receptor (Homo sapiens) (UniProt P16473); experiment: qHTS assay to identify small molecule antagonists of the thyroid stimulating hormone receptor (TSHR) signaling pathway (AID 1259385; calls by dose curve; further: nearly all actives have a fitted effect of over 20% in size)
Procedure, shortened: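 Antagonist mode: compound-treated TSHR-expressing HEK293 cells were stimulated with 1.5 ng/mL TSH (final) in presence of Ro20-1724 for 30 min at RT. HTRF cAMP detection after 1 h; each compound tested at 15 concentrations, triplicate.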

[11] = qHTS assay to identify small molecule agonists of the estrogen receptor alpha (ER-alpha) signaling pathway in the presence of an antagonist - cell viability counter screen (AID 1259386);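 further: cells exposed to compounds for 22 h at 37 °C before the viability read; nearly all actives have a fitted effect of over 30% in size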; further: potency means the concentration at half of the fitted maximal effect; on activity change, negative = cytotoxicity: series mostly up to about 92 µM
Procedure, shortened: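 Read-out: CellTiter-Fluor fluorescence after 1hr reagent incubation, measured in the same wells as the luciferase readout. VM7Luc4E2 cells were exposed to 15 compound concentrations with 10.0nM ICI-182,780 for 22hr at 37C.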

[12] = molecular target: Progesterone receptor (Homo sapiens) (UniProt P06401); experiment: qHTS assay to identify small molecule agonists of the progesterone receptor (PR) signaling pathway (AID 1346784; calls by dose curve; further: nearly all actives have a fitted effect of over 30% in size)
Procedure, shortened: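 Agonist qHTS: compounds pinned onto 3,000 PR-UAS-bla HEK 293T cells per well in charcoal-stripped serum medium, 16hr at 37C, then beta-lactamase activity measured by LiveBLAzer FRET fluorescence after 2 hours at room temperature.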

[13] = molecular target: Estrogen receptor (Homo sapiens) (UniProt P03372); experiment: qHTS assay to identify small molecule antagonists of the estrogen receptor alpha (ER-alpha) signaling pathway using the BG1 cell line in the presence of 0.1 nM 17-beta-estradiol (AID 1259244); further: nearly all actives have a fitted effect of over 50% in size; further: potency means the concentration at half of the fitted maximal effect
Procedure, shortened: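 Luminescence after ONE-Glo (30 min, room temperature) measured ERE-luciferase activity in VM7Luc4E2 cells treated 22 h with compound and 0.1 nM final 17beta-estradiol as stimulator.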

[14] = qHTS assay to identify small molecule phospholipidosis (PLD) inducers (AID 1259344; active means well fitted curve in the direction sought with a large enough effect; an effect the other way counts as inactive or inconclusive)
Procedure, shortened: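 Phospholipid accumulation was scored by imaging: fixed, Hoechst-counterstained HepG2 cells stained with LipidTOX Red after 24 h compound exposure at 37 C. Read-outs were pit count and pit intensity per well or per cell, with amiodarone and DMSO controls.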

[15] = qHTS assay to identify small molecule agonists of the sonic hedgehog signaling (Shh) pathway - cell viability counter screen (AID 1259366); further: nearly all actives have a fitted effect of over 50% in size; further: potency means the concentration at half of the fitted maximal effect
Procedure, shortened: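 Cytotoxicity counter screen: CellTiter-Fluor reagent added after 23 h compound exposure, then 1 h at 37C and fluorescence read. Cells were 3T3 Gli1-Luc, seeded 2,000 per well and dosed 4 h post-plating.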

[16] = qHTS assay to identify small molecule agonists of the androgen receptor (AR) signaling pathway in the presence of an antagonist - cell viability counter screen (AID 1259379); further: nearly all actives have a fitted effect of over 25% in size; further: potency means the concentration at half of the fitted maximal effect;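 on activity change, negative = cytotoxicity: MDA-kb2 human breast cancer cells carrying an MMTV luciferase reporter; series mostly up to about 92 µM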
Procedure, shortened: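 Viability counter screen: CellTiter-Fluor fluorescence, measured in the same wells as the luciferase read-out. MDA-kb2 cells, 3,000/well, with nilutamide at 3.0uM final and compounds at 15 concentrations, 16 hr at 37C, 0% CO2.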

[17] = qHTS assay to identify small molecule antagonists of the estrogen receptor beta (ER-beta) signaling pathway - cell viability counter screen (AID 1259382); further: nearly all actives have a fitted effect of over 55% in size; further: potency means the concentration at half of the fitted maximal effect;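 on activity change, negative = cytotoxicity: HEK293T cells carrying ER-beta-UAS-bla reporter stimulated with estradiol; series mostly up to about 92 µM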
Procedure, shortened: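 Luminescent ATP read-out (CellTiter-Glo, 30 min, RT) taken in the same wells as the bla reporter assay. HEK293T ER-beta-UAS-bla cells in 2% charcoal-stripped FBS were exposed to compounds with 1nM E2 for 16 hr at 37C.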

[18] = molecular target: Estrogen receptor (Homo sapiens) (UniProt P03372); experiment: qHTS assay to identify small molecule agonists of the estrogen receptor alpha (ER-alpha) signaling pathway in the presence of an antagonist (AID 1259383; calls by dose curve; further: top concentration of the series differs between compounds; nearly all actives have a fitted effect of over 15% in size)
Procedure, shortened: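 Luciferase luminescence (ONE-Glo, 30min at room temperature) measured in VM7Luc4E2 cells after 22hr compound exposure at 15 concentrations, with 10.0nM ICI-182,780 final present; cells express endogenous ER-alpha and carry four EREs upstream of luciferase.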

[19] = qHTS assay to identify small molecule HDAC inhibitors - cell viability counter screen (AID 1259365); further: series mostly up to about 92 µM; nearly all actives have a fitted effect of over 50% in size
Procedure, shortened: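 CellTiter-Glo luminescence (30 min, room temperature) reported viability after a 2 h compound exposure at 37 C. Cells: wild-type HCT-116, 1,500 per well, seeded the night before.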

[20] = molecular target: Androgen receptor (Homo sapiens) (UniProt P10275); experiment: qHTS assay to identify small molecule agonists of the androgen receptor (AR) signaling pathway in the presence of an antagonist (AID 1259381; calls by dose curve; further: nearly all actives have a fitted effect of over 15% in size)
Procedure, shortened: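 Luciferase read-out (ONE-Glo, 30min room temperature) in MDA-kb2 MMTV-reporter cells; agonist mode run in presence of AR antagonist nilutamide, 3.0uM final. Compounds tested as 15-point series, 16hr exposure at 37C, 0% CO2.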
On the % scale 0 is the no-effect control and ±100 the full control effect.

Sequence of Thyrotropin receptor (Homo sapiens) (P16473 whole entry, looked up): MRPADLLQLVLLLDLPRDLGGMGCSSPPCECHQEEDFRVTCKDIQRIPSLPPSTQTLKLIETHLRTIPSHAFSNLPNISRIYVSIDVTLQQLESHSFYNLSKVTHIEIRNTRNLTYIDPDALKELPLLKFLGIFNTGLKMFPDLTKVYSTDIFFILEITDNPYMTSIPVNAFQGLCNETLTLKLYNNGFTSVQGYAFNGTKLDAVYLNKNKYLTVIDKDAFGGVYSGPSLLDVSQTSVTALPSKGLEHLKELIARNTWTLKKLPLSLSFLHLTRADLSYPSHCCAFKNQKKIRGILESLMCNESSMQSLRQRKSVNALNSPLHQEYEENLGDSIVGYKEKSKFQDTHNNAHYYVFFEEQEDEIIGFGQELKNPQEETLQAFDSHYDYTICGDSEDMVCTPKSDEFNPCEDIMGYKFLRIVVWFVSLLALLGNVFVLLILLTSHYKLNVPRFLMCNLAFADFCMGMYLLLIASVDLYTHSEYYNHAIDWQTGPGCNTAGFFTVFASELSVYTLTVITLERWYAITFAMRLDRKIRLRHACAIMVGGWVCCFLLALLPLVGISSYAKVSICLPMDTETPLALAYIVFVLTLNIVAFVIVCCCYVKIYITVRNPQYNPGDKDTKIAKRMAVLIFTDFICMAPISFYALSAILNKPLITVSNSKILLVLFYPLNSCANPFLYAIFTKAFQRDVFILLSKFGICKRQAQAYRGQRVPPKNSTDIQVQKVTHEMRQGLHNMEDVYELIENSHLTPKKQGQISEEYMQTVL
Sequence of Estrogen receptor (Homo sapiens) (P03372 whole entry, looked up): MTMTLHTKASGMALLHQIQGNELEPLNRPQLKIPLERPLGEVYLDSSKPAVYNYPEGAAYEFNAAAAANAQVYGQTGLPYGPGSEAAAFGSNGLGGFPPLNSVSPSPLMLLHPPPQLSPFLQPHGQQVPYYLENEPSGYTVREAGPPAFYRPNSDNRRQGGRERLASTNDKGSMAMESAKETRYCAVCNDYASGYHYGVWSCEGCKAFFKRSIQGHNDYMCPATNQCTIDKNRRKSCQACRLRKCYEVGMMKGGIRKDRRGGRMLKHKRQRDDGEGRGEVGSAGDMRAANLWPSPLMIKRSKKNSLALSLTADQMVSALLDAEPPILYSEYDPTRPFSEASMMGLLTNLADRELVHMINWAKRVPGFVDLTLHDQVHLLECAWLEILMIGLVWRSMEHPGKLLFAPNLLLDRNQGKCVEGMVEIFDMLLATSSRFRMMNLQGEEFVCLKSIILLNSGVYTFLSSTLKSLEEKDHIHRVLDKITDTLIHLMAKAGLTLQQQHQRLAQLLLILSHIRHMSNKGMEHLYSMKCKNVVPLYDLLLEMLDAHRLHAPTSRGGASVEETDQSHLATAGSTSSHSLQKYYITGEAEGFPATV
Sequence of Estrogen receptor beta (Homo sapiens) (Q92731 whole entry, looked up): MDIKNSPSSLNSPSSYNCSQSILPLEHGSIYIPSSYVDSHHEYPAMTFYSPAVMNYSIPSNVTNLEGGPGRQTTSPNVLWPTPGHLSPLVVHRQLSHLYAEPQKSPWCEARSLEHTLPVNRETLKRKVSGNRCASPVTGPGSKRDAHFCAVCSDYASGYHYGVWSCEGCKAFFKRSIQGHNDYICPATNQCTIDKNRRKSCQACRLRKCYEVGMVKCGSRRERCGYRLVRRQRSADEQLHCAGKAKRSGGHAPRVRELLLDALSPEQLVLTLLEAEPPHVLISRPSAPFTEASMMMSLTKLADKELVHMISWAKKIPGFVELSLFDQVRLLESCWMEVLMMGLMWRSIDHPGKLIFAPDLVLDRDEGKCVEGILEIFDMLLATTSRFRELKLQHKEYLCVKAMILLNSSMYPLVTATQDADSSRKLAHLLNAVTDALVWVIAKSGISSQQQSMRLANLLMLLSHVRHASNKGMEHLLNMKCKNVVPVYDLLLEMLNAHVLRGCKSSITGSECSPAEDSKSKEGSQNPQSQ
Sequence of Androgen receptor (Homo sapiens) (P10275 whole entry, looked up): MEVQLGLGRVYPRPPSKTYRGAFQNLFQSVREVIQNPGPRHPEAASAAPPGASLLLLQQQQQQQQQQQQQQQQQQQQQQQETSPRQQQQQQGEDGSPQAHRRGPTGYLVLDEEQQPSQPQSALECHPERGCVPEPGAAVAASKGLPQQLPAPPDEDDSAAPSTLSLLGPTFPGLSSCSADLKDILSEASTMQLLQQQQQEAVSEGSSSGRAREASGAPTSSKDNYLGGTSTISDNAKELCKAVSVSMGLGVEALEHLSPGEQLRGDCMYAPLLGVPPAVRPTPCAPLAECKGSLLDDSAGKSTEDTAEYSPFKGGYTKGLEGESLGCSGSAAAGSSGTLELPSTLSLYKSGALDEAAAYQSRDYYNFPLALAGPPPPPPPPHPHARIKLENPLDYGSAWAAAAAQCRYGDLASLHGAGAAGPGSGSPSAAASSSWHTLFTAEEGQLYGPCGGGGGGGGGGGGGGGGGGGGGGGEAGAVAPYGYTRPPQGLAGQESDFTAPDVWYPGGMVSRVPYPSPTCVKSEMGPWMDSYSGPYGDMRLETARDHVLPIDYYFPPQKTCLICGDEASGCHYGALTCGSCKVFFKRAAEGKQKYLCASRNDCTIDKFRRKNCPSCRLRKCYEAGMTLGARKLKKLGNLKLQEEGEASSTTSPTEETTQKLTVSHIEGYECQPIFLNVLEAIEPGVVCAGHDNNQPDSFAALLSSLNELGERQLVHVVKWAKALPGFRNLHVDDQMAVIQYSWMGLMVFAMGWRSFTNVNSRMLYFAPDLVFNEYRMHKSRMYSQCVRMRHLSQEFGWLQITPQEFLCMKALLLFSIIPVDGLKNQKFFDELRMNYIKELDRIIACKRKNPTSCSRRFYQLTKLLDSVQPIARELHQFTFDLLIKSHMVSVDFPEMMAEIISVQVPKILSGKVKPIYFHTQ
Sequence of Progesterone receptor (Homo sapiens) (P06401 whole entry, looked up): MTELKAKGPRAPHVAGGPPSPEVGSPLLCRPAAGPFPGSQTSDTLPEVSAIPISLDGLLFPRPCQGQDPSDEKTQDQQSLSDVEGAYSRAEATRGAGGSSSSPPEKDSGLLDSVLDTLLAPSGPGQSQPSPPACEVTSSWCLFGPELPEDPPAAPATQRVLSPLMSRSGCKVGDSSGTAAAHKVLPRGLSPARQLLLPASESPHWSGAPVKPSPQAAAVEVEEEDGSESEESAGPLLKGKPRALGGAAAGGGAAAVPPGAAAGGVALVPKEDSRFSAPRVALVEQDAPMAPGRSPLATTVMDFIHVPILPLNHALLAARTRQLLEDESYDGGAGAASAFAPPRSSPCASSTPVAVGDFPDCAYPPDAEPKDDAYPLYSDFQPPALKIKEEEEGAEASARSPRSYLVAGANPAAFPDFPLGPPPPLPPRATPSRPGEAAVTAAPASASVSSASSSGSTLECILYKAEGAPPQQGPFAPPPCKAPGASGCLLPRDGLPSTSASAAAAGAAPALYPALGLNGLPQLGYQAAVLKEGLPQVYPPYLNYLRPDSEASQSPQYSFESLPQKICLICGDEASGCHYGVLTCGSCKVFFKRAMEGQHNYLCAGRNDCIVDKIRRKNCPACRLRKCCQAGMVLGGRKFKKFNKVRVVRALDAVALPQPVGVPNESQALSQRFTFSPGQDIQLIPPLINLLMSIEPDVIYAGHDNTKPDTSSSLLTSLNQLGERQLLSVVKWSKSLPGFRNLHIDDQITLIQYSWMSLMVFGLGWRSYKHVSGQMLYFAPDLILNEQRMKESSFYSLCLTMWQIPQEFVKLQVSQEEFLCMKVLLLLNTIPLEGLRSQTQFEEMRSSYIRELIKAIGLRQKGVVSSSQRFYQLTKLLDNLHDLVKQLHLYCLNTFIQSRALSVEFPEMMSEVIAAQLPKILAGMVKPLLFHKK

Cc1ccc(-n2[nH]c(C)c(N=Nc3cccc(-c4cccc(C(=O)O)c4)c3O)c2=O)cc1C
inactive: Potency [1] | Potency [2] | Potency [3] | Potency [4] | Potency [5] | Potency [6] | outcome [9] | Potency [10] | outcome [12]
active: Potency [7] 8.41 µM | Potency [8] 26.6 µM | Potency [11] 29.8 µM

CCCCNc1c(C(=O)OCC)c(C)nc2c1cnn2CC
inactive: Potency [13] | Potency [14] | Potency [2] | Potency [15] | Potency [3] | Potency [4] | Potency [6] | Potency [7] | Potency [16] | Potency [8] | Potency [17] | Potency [18] | outcome [9] | Potency [10] | Potency [11]
active: Potency [5] 0.0422 µM

CNC(=O)c1cc(Oc2ccc(NC(=O)Nc3ccc(Cl)c(C(F)(F)F)c3)cc2)ccn1
inactive: Potency [14] | Potency [2] | Potency [19] | Potency [4] | Potency [18] | outcome [9] | Potency [10]
active: Potency [13] 26.6 µM | Potency [5] 26.6 µM | Potency [7] 9.44 µM | Potency [8] 29.8 µM

CO[C@H]1C=CO[C@@]2(C)Oc3c(C)c(O)c4c(O)c(cc(O)c4c3C2=O)NC(=O)/C(C)=C\C=C/[C@H](C)[C@H](O)[C@@H](C)[C@@H](O)[C@@H](C)[C@H](OC(C)=O)[C@@H]1C
inactive: Potency [14] | Potency [2] | Potency [19] | Potency [4] | Potency [6] | Potency [18] | outcome [9] | Potency [10] | outcome [12]
active: Potency [13] 54.9 µM | Potency [15] 13.8 µM | Potency [3] 15.5 µM | Potency [5] 13.8 µM | Potency [7] 43.6 µM | Potency [16] 48.9 µM | Potency [17] 69.1 µM | Potency [11] 38.8 µM

O=S(O)O
inactive: activity change, negative = inhibition [13] -4.06% [at 19 µM] | activity change, negative = inhibition [2] 2.9% [at 19 µM] | activity change, negative = cytotoxicity [19] 2.88% [at 19 µM] | viability change, negative = cytotoxic [15] 2.93% [at 19 µM] | viability change, negative = cytotoxic [3] 0.928% [at 19 µM] | activity change [4] -1.4% [at 18.9 µM, hits give high values] | activity change, negative = inhibition [5] 12.9% [at 19 µM] | activation [6] -0.957% [at 19 µM] | activity, negative = inhibition [7] 1.38% [at 19 µM] | activity change, negative = cytotoxicity [16] 1.09% [at 19 µM] | activity change, negative = cytotoxicity [8] -0.0055% [at 19 µM] | activity change, negative = cytotoxicity [17] 4.33% [at 19 µM] | activation [18] -0.842% [at 19 µM] | cAMP activity change [9] -1.65% [at 18.9 µM] | activity change, negative = inhibition [10] 0.0817% [at 19 µM] | activity change, negative = cytotoxicity [11] 0.0003% [at 19 µM]

CCOC(=O)CC(C)O (centres undefined)
inactive: Potency [1] | Potency [2] | Potency [15] | Potency [3] | Potency [4] | Potency [5] | Potency [6] | Potency [16] | Potency [8] | Potency [20] | Potency [17] | outcome [9] | Potency [10] | Potency [11]

CCN(CC)CCNc1ccc(CO)c2sc3ccccc3c(=O)c12
inactive: Potency [13] | Potency [14] | Potency [2] | Potency [19] | Potency [4] | Potency [18]
active: Potency [5] 13.3 µM | Potency [8] 10.6 µM | Potency [17] 11.9 µM | Potency [11] 10.6 µM

CC(C)(c1cc(Br)c(OCCO)c(Br)c1)c1cc(Br)c(OCCO)c(Br)c1
inactive: Potency [2] | Potency [3] | Potency [4] | Potency [6] | Potency [20] | Potency [18]
active: Potency [1] 23.8 µM | Potency [5] 1.89 µM | Potency [7] 4.75 µM | Potency [16] 47.5 µM | Potency [8] 42.3 µM | Potency [17] 53.3 µM | Potency [11] 53.3 µM
